According to PubChem BioAssay (NCI):
The panel holds about 79,000 compounds, 15% with a hit somewhere; the sample as a whole holds those more often. The source made the active and inactive calls. Cut-off read from the data, not from the text of the source: active = growth inhibition above about 70%; inactive = the rest.

What was measured:
[1] = NCI Yeast Anticancer Drug Screen. Data for the mlh1 strain (AID 171);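 note: 0% = growth of vehicle-treated control cultures of the same strain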; details: S. cerevisiae mlh1 strain growth inhibition, hits give high values
How it was run: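 Here the genetically defined yeast mutant is grown with each compound, and the extent to which its growth falls below that of vehicle-exposed cells is reported.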

[2] = NCI Yeast Anticancer Drug Screen. Data for the sgs1 strain (AID 173);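 note: 0% = growth of vehicle-only control cultures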; details: S. cerevisiae sgs1 mutant, hits give high values
How it was run: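 Relative growth inhibition, referenced to vehicle, was determined in a yeast strain with a defined alteration affecting DNA damage repair or cell cycle control after compound exposure.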

[3] = NCI Yeast Anticancer Drug Screen. Data for the mlh1 rad18 strain (AID 175); details: S. cerevisiae mlh1 rad18 strain growth inhibition, hits give high values
How it was run: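 In this whole-cell yeast screen, a strain with altered DNA damage repair is challenged with compound, and its growth is measured against matched vehicle-treated controls.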

[4] = NCI Yeast Anticancer Drug Screen. Data for the rad18 strain (AID 177); details: S. cerevisiae rad18 mutant growth inhibition, hits give high values
How it was run: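 Screen uses a yeast strain with a defined lesion in DNA damage repair; compound effect is read as loss of growth compared to untreated vehicle cultures.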

[5] = NCI Yeast Anticancer Drug Screen. Data for the rad52 strain (AID 147);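 note: 0% = growth of vehicle-treated control cultures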; details: S. cerevisiae rad52 mutant growth inhibition, hits give high values
How it was run: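 Measured: yeast growth inhibition. System: strain with a defined DNA damage repair alteration. Reference: vehicle-treated control cultures.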

[6] = NCI Yeast Anticancer Drug Screen. Data for the wt1 strain (AID 149);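 note: 0% = growth of vehicle-treated wt1 cultures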; details: S. cerevisiae wt1 strain (SPY 50644) growth inhibition, hits give high values
How it was run: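 The wt1 strain was treated with compounds, and growth was compared with vehicle-treated cultures to give inhibition.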

[7] = NCI Yeast Anticancer Drug Screen. Data for the rad50EPP+ strain (AID 151);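 note: 0% = growth of vehicle-treated control cultures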; details: S. cerevisiae rad50 mutant strain, hits give high values
How it was run: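 One strain with a rad50 alteration (rad50EPP+) was compound-treated, its growth then compared to that of vehicle controls.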

[8] = NCI Yeast Anticancer Drug Screen. Data for the mgt1 strain (AID 153); details: S. cerevisiae mgt1 mutant growth inhibition, hits give high values
How it was run: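 After exposure of the mgt1 yeast mutant to compound, growth was measured and reported as inhibition compared with vehicle controls.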

[9] = NCI Yeast Anticancer Drug Screen. Data for the rad50 strain (AID 155);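 note: 0% = growth of vehicle-only cultures of the same strain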; details: S. cerevisiae rad50 strain growth inhibition, hits give high values
How it was run: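 Cells are treated with compound, grown, and their growth is then scored against vehicle-only cultures of the same repair-deficient yeast strain.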

[10] = NCI Yeast Anticancer Drug Screen. Data for the mec2-1 strain (AID 157); details: S. cerevisiae mec2-1 strain, hits give high values
How it was run: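 Test agents were screened against the mec2-1 yeast strain, with defined DNA repair or cell cycle alteration. Growth was scored as inhibition against vehicle-only controls.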

[11] = NCI Yeast Anticancer Drug Screen. Data for the sgs1 mgt1 strain (AID 161);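 note: 0% = growth of cultures given vehicle only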; details: S. cerevisiae sgs1 mgt1 strain, hits give high values
How it was run: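 Genetically altered yeast, compound exposure, growth inhibition relative to vehicle.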

[12] = NCI Yeast Anticancer Drug Screen. Data for the CLN2oe strain (AID 163);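 note: 0% = growth of vehicle-only control cultures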; details: S. cerevisiae CLN2oe strain, hits give high values
How it was run: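 Here, growth inhibition in a cell-cycle-altered yeast strain after compound exposure was quantified against vehicle control growth.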

[13] = NCI Yeast Anticancer Drug Screen. Data for the cln2 rad14 strain (AID 165);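 note: 0% = growth equal to vehicle treated cultures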; details: S. cerevisiae cln2 rad14 strain, hits give high values
How it was run: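 Growth of compound-exposed yeast (cln2 rad14 genotype) measured and expressed as inhibition relative to vehicle.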

[14] = NCI Yeast Anticancer Drug Screen. Data for the bub3 strain (AID 167); details: S. cerevisiae bub3 mutant strain, hits give high values
How it was run: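 Part of a panel of yeast mutants defective in DNA damage repair or cell cycle regulation. Each strain is grown with compound, and inhibition is calculated relative to solvent-treated cultures.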

[15] = NCI Yeast Anticancer Drug Screen. Data for the wt2 strain (AID 169);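 note: 0% = growth of vehicle-treated yeast cultures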; details: S. cerevisiae wt2 strain growth inhibition, hits give high values
How it was run: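 Genetically defined yeast strains from a DNA-repair/cell-cycle panel were used. Compound-exposed yeast growth was measured, and the inhibition was calculated relative to vehicle treatment.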

[16] = NCI Yeast Anticancer Drug Screen. Data for the rad14 strain (AID 159);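 note: 0% = growth of vehicle-treated control cultures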; details: S. cerevisiae rad14 strain growth inhibition, hits give high values
How it was run: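 Readout: yeast growth inhibition, referenced to vehicle-only cultures. Strain bears a defined alteration in DNA damage repair.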

[17] = at 5.0 µM (retest, dose inferred, filed as 0.5)
[18] = at 50.0 µM (retest, dose inferred, filed as 5.0)

Measured: growth inhibition

CCCCCCC(O)CNCc1ccnc2ccc(OC)cc12 (centres undefined)
inactive: [1]; at 1.2 µM 5% | [1]; at 3.7 µM 9% | [1]; at 11.0 µM 15% | [1]; at 33.0 µM 18% | [1]; at 100.0 µM 35% | [2]; at 1.2 µM 6% | [2]; at 3.7 µM 12% | [2]; at 11.0 µM 18% | [2]; at 33.0 µM 29% | [2]; at 100.0 µM 56% | [3]; [17] 21% | [3]; [18] 61% | [3]; at 50.0 µM 52.2% | [4]; at 1.2 µM 7% | [4]; at 3.7 µM 12% | [4]; at 11.0 µM 8% | [4]; at 33.0 µM 19% | [4]; at 100.0 µM 30%

CC(C)(C)c1ccc(NS(=O)(=O)c2ccc(N)cc2)cc1
active: [9]; at 50.0 µM 98.3% | [10]; at 50.0 µM 94.3% | [11]; at 50.0 µM 96.3% | [13]; at 50.0 µM 98.4% | [14]; at 50.0 µM 95.8% | [3]; at 50.0 µM 97.2%
inactive: [5]; at 1.2 µM -1% | [5]; at 3.7 µM -1% | [5]; at 11.0 µM 1% | [5]; at 33.0 µM 6% | [5]; at 100.0 µM 46% | [6]; at 1.2 µM 1% | [6]; at 3.7 µM 2% | [6]; at 11.0 µM 3% | [6]; at 33.0 µM 3% | [6]; at 100.0 µM 12% | [7]; at 1.2 µM 4% | [7]; at 3.7 µM 8% | [7]; at 11.0 µM 10% | [7]; at 33.0 µM 11% | [7]; at 100.0 µM 14% | [8]; at 1.2 µM 0% | [8]; at 3.7 µM -1% | [8]; at 11.0 µM 1% | [8]; at 33.0 µM 2% | [8]; at 100.0 µM 28% | [9]; at 1.2 µM 4% | [9]; at 3.7 µM 3% | [9]; [17] 0% | [9]; at 11.0 µM 14% | [9]; at 33.0 µM 9% | [9]; [18] -22% | [9]; at 100.0 µM 37% | [10]; at 1.2 µM 4% | [10]; at 3.7 µM 4% | [10]; [17] 6% | [10]; at 11.0 µM 6% | [10]; at 33.0 µM 7% | [10]; [18] -5% | [10]; at 100.0 µM 38% | [11]; [17] 0% | [11]; [18] -16% | [12]; at 1.2 µM 4% | [12]; at 3.7 µM 2% | [12]; at 11.0 µM 1% | [12]; at 33.0 µM 4% | [12]; at 100.0 µM 19% | [13]; [17] 34% | [13]; [18] -111% | [14]; at 1.2 µM 0% | [14]; at 3.7 µM 5% | [14]; [17] 28% | [14]; at 11.0 µM 9% | [14]; at 33.0 µM 18% | [14]; [18] -8% | [14]; at 100.0 µM 12% | [15]; at 1.2 µM 0% | [15]; at 3.7 µM 1% | [15]; at 11.0 µM 1% | [15]; at 33.0 µM 4% | [15]; at 100.0 µM 41% | [1]; at 1.2 µM 5% | [1]; at 3.7 µM 3% | [1]; at 11.0 µM 7% | [1]; at 33.0 µM -13% | [1]; at 100.0 µM 48% | [2]; at 1.2 µM 3% | [2]; at 3.7 µM 6% | [2]; at 11.0 µM 14% | [2]; at 33.0 µM 17% | [2]; at 100.0 µM 60% | [3]; [17] -5% | [3]; [18] -5% | [4]; at 1.2 µM 3% | [4]; at 3.7 µM 3% | [4]; at 11.0 µM 15% | [4]; at 33.0 µM 23% | [4]; at 100.0 µM 54%

CCCCOCn1c(=O)[nH]c(=O)c2cc(Br)ccc21
active: [11]; [18] 91% | [11]; at 50.0 µM 90.2% | [13]; [18] 86% | [14]; [18] 92% | [14]; at 50.0 µM 82.2%
inactive: [5]; at 1.2 µM -35% | [5]; at 3.7 µM -45% | [5]; at 11.0 µM -30% | [5]; at 33.0 µM -6% | [5]; at 100.0 µM -10% | [6]; at 1.2 µM -37% | [6]; at 3.7 µM -18% | [6]; at 11.0 µM -58% | [6]; at 33.0 µM -44% | [6]; at 100.0 µM -39% | [7]; at 1.2 µM -59% | [7]; at 3.7 µM -71% | [7]; at 11.0 µM -50% | [7]; at 33.0 µM -61% | [7]; at 100.0 µM -92% | [9]; at 1.2 µM -35% | [9]; at 3.7 µM -26% | [9]; [17] 21% | [9]; at 11.0 µM -10% | [9]; at 33.0 µM -24% | [9]; [18] 22% | [9]; at 50.0 µM 18.7% | [9]; at 100.0 µM -15% | [10]; at 1.2 µM -1% | [10]; at 3.7 µM 6% | [10]; [17] 14% | [10]; at 11.0 µM 2% | [10]; at 33.0 µM 11% | [10]; [18] 11% | [10]; at 50.0 µM 4.05% | [10]; at 100.0 µM -5% | [16]; at 1.2 µM -22% | [16]; at 3.7 µM -50% | [16]; at 11.0 µM -39% | [16]; at 33.0 µM -35% | [16]; at 100.0 µM -42% | [11]; [17] 59% | [12]; at 1.2 µM -20% | [12]; at 3.7 µM -11% | [12]; at 11.0 µM -38% | [12]; at 33.0 µM -21% | [12]; at 100.0 µM -29% | [13]; [17] 32% | [13]; at 50.0 µM 17.8% | [14]; at 1.2 µM -46% | [14]; at 3.7 µM -36% | [14]; [17] 23% | [14]; at 11.0 µM -35% | [14]; at 33.0 µM -39% | [14]; at 100.0 µM -33% | [15]; at 1.2 µM -21% | [15]; at 3.7 µM -20% | [15]; at 11.0 µM -21% | [15]; at 33.0 µM -19% | [15]; at 100.0 µM 0% | [1]; at 1.2 µM -48% | [1]; at 3.7 µM -48% | [1]; at 11.0 µM -41% | [1]; at 33.0 µM -41% | [1]; at 100.0 µM -62% | [2]; at 1.2 µM -18% | [2]; at 3.7 µM -7% | [2]; at 11.0 µM -16% | [2]; at 33.0 µM -18% | [2]; at 100.0 µM -8% | [3]; [17] 28% | [3]; [18] 32% | [3]; at 50.0 µM 26.9% | [4]; at 1.2 µM -19% | [4]; at 3.7 µM -5% | [4]; at 11.0 µM -1% | [4]; at 33.0 µM 9% | [4]; at 100.0 µM 38%
